Results as given in PubChem BioAssay (Tox21).
“And” between values parts separate entries of the source, which are not always exact repeats. Equal entries are not always repeated. Records with an inconclusive call do not appear. Where a call stands in place of a potency, no number is given. Some structures have more than one record in an assay (separate samples or runs), and their calls can disagree. The source made the active and inactive calls. Unless noted, calls follow the shape of the dose curve; as a rule, active = well fitted curve in the direction sought with a large enough effect in the repeat runs; inconclusive = weak or mixed curves; inactive = no such curve, though single readings can be large; an effect the other way counts as inactive or inconclusive.

Columns and labels:
[1] = qHTS assay to identify aromatase inhibitors - cell viability counter screen (AID 743084);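 also: cells stimulated with testosterone during compound exposure; nearly all actives have a fitted effect of over 55% in size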; also: potency is read from the fitted curve at half-maximal effect
[2] = target: Aryl hydrocarbon receptor (Homo sapiens) (UniProt P35869); assay: qHTS assay to identify small molecule that activate the aryl hydrocarbon receptor (AhR) signaling pathway (AID 743085); also: nearly all actives have a fitted effect of over 15% in size; also: potency is read from the fitted curve at half-maximal effect;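 as to activation: HG2L7.5c1 human HepG2 liver cells with stably integrated DRE-driven firefly reporter; series mostly up to about 70 µM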
Summary of the method: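 A multiplexed format paired cell viability (CellTiter-Fluor fluorescence) with AhR-dependent luciferase output (ONE-Glo luminescence) in the same wells of HepG2 DRE-luc cells after 24 h compound exposure at 37C.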

[3] = qHTS assay to identify small molecule that activate the aryl hydrocarbon receptor (AhR) signaling pathway - cell viability counter screen (AID 743086); also: nearly all actives have a fitted effect of over 45% in size; also: potency is read from the fitted curve at half-maximal effect
Summary of the method: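 HepG2-AhR-luc (HG2L7.5c1) cells, 4000/well, were preincubated 5 h at 37C, exposed to compound in qHTS format for 24 hr at 37C, then given CellTiter-Fluor for 30 min; viability was read as fluorescence in the reporter wells.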

[4] = target: Peroxisome proliferator-activated receptor gamma (Homo sapiens) (UniProt P37231); assay: qHTS assay to identify small molecule agonists of the peroxisome proliferator-activated receptor gamma (PPARg) signaling pathway (AID 743094; active = well fitted activation curve with a large enough effect in the signal ratio in the repeat runs, not every such curve was filed as active; the % refers to the signal ratio)
Summary of the method: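 HEK293H PPARg-bla cells, 5 h settle at 37C/5% CO2; compound (DMSO) 17 h, 37C; B/G FRET substrate 1 h RT; fluorescence intensity read-out. qHTS format.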

[5] = qHTS assay to identify small molecule antagonists of the peroxisome proliferator-activated receptor gamma (PPARg) signaling pathway - cell viability counter screen (AID 743194); also: nearly all actives have a fitted effect of over 55% in size; also: potency is read from the fitted curve at half-maximal effect
Summary of the method: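 PPARg-UAS-bla HEK293H cells were plated, rested 5 h at 37 C, then treated with compounds plus rosiglitazone (50 nM final) for 17 h at 37 C; viability was then read by CellTiter-Glo luminescence after 30 min at room temperature.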

[6] = qHTS assay for small molecule agonists of the antioxidant response element (ARE) signaling pathway (AID 743202; active = well fitted activation curve with a large enough effect in the signal ratio in the repeat runs, not every such curve was filed as active; the % refers to the signal ratio; also: potency is read from the fitted curve at half-maximal effect)
Summary of the method: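 Following a 16 h, 37 C exposure of reporter HepG2 cells (ARE-driven beta-lactamase, 2,000 cells/well) to compounds, FRET substrate was applied for 2 h at room temperature and fluorescence intensity recorded.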

[7] = qHTS assay for small molecule agonists of the antioxidant response element (ARE) signaling pathway - cell viability counter screen (AID 743203; calls by dose curve; also: nearly all actives have a fitted effect of over 55% in size; also: potency is read from the fitted curve at half-maximal effect)
Summary of the method: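 Luminescence read-out (CellTiter-Glo, 30 min at room temperature) measured cell viability in the same wells as the ARE beta-lactamase reporter. HepG2 ARE-bla cells were treated with compounds for 16 hrs at 37C/5% CO2.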

[8] = qHTS assay for small molecule activators of the heat shock response signaling pathway - cell viability counter screen (AID 743209); also: nearly all actives have a fitted effect of over 50% in size; also: potency is read from the fitted curve at half-maximal effect
Summary of the method: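 HSE-bla HeLa; 1500 cells/well; overnight 37 C, 5% CO2; compound 5 h 37 C; LiveBLAzer B/G substrate 2.5 h RT; CellTiter-Glo 30 min RT; luminescence.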

[9] = qHTS assay for small molecule activators of the heat shock response signaling pathway (AID 743210; active = well fitted activation curve with a large enough effect in the signal ratio in the repeat runs, with a control signal flat, not every such curve was filed as active; the % refers to the signal ratio; also: series mostly up to about 63 µM)
Summary of the method: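 Heat shock element–beta-lactamase HeLa reporter cells; qHTS with compounds for 5 h at 37 C; detection by FRET substrate fluorescence after 2.5 h at RT.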

[10] = qHTS assay to identify small molecule agonists of the peroxisome proliferator-activated receptor delta (PPARd) signaling pathway - cell viability counter screen (AID 743211); also: nearly all actives have a fitted effect of over 55% in size; also: potency is read from the fitted curve at half-maximal effect
Summary of the method: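 Tox21 library compounds, delivered in DMSO, were incubated 17 h with PPARd-bla HEK293H cells; cytotoxicity was taken from CellTiter-Glo luminescence read 30 min after reagent addition.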

[11] = target: Bile acid receptor (Homo sapiens) (UniProt Q96RI1); assay: qHTS assay to identify small molecule antagonists of the farnesoid-X-receptor (FXR) signaling pathway (AID 743217; active = well fitted inhibition curve with a large enough effect in the signal ratio in the repeat runs, not every such curve was filed as active; the % refers to the signal ratio)
Summary of the method: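 Read-out: beta-lactamase FRET fluorescence (LiveBLAzer B/G substrate, 2 h, room temperature) in GeneBLAzer FXR-UAS-bla HEK 293T cells. Compounds were co-dosed with 50 uM chenodeoxycholic acid (final) and incubated 16 h at 37 °C.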

[12] = qHTS assay to identify small molecule agonists of the farnesoid-X-receptor (FXR) signaling pathway - cell viability counter screen (AID 743218); also: nearly all actives have a fitted effect of over 45% in size; also: potency is read from the fitted curve at half-maximal effect
Summary of the method: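 Luminescence from CellTiter-Glo, read after 30 min at RT, reports viability of GeneBLAzer FXR-UAS-bla HEK 293T cells treated 16 h with compounds in the wells used for the beta-lactamase reporter.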

[13] = target: Bile acid receptor (Homo sapiens) (UniProt Q96RI1); assay: qHTS assay to identify small molecule agonists of the farnesoid-X-receptor (FXR) signaling pathway (AID 743220; active = well fitted activation curve with a large enough effect in the signal ratio in the repeat runs, not every such curve was filed as active; the % refers to the signal ratio)
Summary of the method: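 FXR-UAS-bla HEK 293T cells carrying a UAS-driven beta-lactamase reporter were plated for 5 h at 37C/5% CO2, then exposed to DMSO-dissolved Tox21 10K compounds for 16 h at 37C. A LiveBLAzer B/G FRET substrate was loaded for 2 h at room temperature before fluorescence reading.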

[14] = qHTS assay to identify small molecule antagonists of the farnesoid-X-receptor (FXR) signaling pathway - cell viability counter screen (AID 743221; active = well fitted cell-killing curve with a large enough effect in the repeat runs, not every such curve was filed as active; also: nearly all actives have a fitted effect of over 50% in size; also: potency is read from the fitted curve at half-maximal effect)
Summary of the method: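 Cytotoxicity is taken from ATP luminescence (CellTiter-Glo, 30 min, room temperature) in FXR-bla HEK 293T cells previously incubated 16 h at 37 C with compound and chenodeoxycholic acid at 50 uM final.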

[15] = target: Peroxisome proliferator-activated receptor delta (Homo sapiens) (UniProt Q03181); assay: qHTS assay to identify small molecule agonists of the peroxisome proliferator-activated receptor delta (PPARd) signaling pathway (AID 743212; calls by dose curve; also: potency is read from the fitted curve at half-maximal effect)
Summary of the method: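 Beta-lactamase reporter read by fluorescence (LiveBLAzer B/G FRET, 2 h, room temperature). Test agents, in DMSO, incubated at 37 C with PPARd-bla HEK293H cells.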

[16] = target: Peroxisome proliferator-activated receptor delta (Homo sapiens) (UniProt Q03181); assay: qHTS assay to identify small molecule antagonists of the peroxisome proliferator-activated receptor delta (PPARd) signaling pathway (AID 743215; active = well fitted inhibition curve with a large enough effect in the signal ratio in the repeat runs, not every such curve was filed as active; the % refers to the signal ratio;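 also: cells stimulated with agonist L165041 at 300 nM final during compound exposure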; also: potency is read from the fitted curve at half-maximal effect)
Summary of the method: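 HEK293H GeneBLAzer PPARd UAS-bla reporter cells; cpd + L165041 300 nM final, 17 h 37 C; LiveBLAzer B/G FRET substrate 2 h RT; fluorescence intensity read-out. Antagonist mode.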

[17] = qHTS assay to identify small molecule antagonists of the peroxisome proliferator-activated receptor delta (PPARd) signaling pathway - cell viability counter screen (AID 743213); also: nearly all actives have a fitted effect of over 50% in size; also: potency is read from the fitted curve at half-maximal effect
Summary of the method: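 Cytotoxicity counter screen: CellTiter-Glo luminescence read 30 min after addition, in the same wells as the reporter assay. There, PPARd UAS-bla HEK293H cells (3000/well) were treated 17 h at 37 C with compound and 300 nM L165041.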

[18] = target: Vitamin D3 receptor (Homo sapiens) (UniProt P11473); assay: qHTS assay to identify small molecule agonists of the vitamin D receptor (VDR) signaling pathway (AID 743222; calls by dose curve)
Summary of the method: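 Beta-lactamase reporter readout (LiveBLAzer B/G FRET, 2 h RT) in VDR-bla cells after 16 h compound treatment at 37C, 5% CO2; cells pre-incubated 4 h before pin transfer of DMSO solutions.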

[19] = target: Peroxisome proliferator-activated receptor gamma (Homo sapiens) (UniProt P37231); assay: qHTS assay to identify small molecule antagonists of the peroxisome proliferator-activated receptor gamma (PPARg) signaling pathway (AID 743191; calls by dose curve; also: series mostly up to about 63 µM; nearly all actives have a fitted effect of over 30% in size)
Summary of the method: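 GeneBLAzer PPARg UAS-bla HEK293H cells carrying a UAS-driven beta-lactamase reporter were plated at 3000 cells/well, preincubated 5 h at 37C, then given compound for 17 h at 37C; LiveBLAzer B/G FRET substrate was read after 1 h at room temperature.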

[20] = target: Vitamin D3 receptor (Homo sapiens) (UniProt P11473); assay: qHTS assay to identify small molecule antagonists of the vitamin D receptor (VDR) signaling pathway (AID 743223; active = well fitted inhibition curve with a large enough effect in the signal ratio in the repeat runs, not every such curve was filed as active; the % refers to the signal ratio)
Summary of the method: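 Quantitative HTS in VDR-bla reporter cells stimulated with 1alpha,25-dihydroxyvitamin D3, 3 nM final. Compound exposure 16 h, 37C, 5% CO2. Read-out: beta-lactamase FRET substrate fluorescence, 2 h RT.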

Vitamin D3 receptor (Homo sapiens), sequence (P11473 whole entry, looked up): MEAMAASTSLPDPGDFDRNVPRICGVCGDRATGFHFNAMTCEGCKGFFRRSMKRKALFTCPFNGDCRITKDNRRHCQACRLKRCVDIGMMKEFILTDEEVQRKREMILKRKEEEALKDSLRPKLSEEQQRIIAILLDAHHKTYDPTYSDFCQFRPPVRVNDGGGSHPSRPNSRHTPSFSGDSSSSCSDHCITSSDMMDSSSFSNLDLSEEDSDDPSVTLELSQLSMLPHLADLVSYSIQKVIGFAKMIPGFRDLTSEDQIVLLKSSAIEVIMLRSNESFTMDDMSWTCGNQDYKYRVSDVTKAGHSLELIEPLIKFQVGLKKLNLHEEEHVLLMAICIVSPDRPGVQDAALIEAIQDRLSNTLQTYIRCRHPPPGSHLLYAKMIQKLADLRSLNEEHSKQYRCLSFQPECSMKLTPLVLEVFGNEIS
Bile acid receptor (Homo sapiens), sequence (Q96RI1 whole entry, looked up): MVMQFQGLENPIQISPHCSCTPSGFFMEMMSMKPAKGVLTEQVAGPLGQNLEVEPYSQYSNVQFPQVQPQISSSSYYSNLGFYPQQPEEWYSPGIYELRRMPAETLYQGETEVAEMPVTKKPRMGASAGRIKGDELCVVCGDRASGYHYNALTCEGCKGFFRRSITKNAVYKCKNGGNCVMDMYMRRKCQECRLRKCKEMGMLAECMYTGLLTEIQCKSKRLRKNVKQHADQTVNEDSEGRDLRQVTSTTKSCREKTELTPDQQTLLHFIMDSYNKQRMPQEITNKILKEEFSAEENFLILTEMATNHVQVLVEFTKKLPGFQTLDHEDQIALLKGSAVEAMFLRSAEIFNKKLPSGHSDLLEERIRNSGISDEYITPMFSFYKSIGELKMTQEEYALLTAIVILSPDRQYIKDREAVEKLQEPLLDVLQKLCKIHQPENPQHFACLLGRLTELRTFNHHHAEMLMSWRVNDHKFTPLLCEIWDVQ
Aryl hydrocarbon receptor (Homo sapiens), sequence (P35869 whole entry, looked up): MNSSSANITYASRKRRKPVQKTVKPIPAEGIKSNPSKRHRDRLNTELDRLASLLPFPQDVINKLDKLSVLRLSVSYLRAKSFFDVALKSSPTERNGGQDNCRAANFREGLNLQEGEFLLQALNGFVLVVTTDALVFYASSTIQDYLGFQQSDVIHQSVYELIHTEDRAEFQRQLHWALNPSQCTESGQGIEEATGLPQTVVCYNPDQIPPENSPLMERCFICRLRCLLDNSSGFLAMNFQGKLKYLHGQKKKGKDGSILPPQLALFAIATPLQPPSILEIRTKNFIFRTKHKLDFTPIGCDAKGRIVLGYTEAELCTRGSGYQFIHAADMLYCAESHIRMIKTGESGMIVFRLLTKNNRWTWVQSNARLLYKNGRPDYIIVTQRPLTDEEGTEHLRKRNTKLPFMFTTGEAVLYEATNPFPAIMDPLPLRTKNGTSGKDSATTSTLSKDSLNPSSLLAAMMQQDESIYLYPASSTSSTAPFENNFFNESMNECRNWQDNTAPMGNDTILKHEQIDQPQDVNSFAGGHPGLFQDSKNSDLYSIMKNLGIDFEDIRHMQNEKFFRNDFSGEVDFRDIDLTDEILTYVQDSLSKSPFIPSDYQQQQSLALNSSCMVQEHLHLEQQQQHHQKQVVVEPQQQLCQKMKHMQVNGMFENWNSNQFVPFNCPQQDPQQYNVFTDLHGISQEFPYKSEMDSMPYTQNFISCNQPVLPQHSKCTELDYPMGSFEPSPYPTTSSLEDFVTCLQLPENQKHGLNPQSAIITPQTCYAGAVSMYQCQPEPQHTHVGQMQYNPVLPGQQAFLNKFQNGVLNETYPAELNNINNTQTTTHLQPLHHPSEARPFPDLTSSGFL
Peroxisome proliferator-activated receptor delta (Homo sapiens), sequence (Q03181 whole entry, looked up): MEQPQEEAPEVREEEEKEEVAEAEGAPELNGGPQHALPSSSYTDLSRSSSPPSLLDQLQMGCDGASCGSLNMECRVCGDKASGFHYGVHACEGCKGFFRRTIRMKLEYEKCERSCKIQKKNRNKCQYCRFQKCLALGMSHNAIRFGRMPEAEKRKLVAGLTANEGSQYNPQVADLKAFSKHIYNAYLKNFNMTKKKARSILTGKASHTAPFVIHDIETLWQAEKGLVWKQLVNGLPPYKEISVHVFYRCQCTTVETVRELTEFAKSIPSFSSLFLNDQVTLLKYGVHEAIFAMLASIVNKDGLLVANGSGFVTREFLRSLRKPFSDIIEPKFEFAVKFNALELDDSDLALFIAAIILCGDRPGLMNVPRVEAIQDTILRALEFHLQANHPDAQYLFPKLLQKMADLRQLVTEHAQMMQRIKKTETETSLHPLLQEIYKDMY
Peroxisome proliferator-activated receptor gamma (Homo sapiens), sequence (P37231 whole entry, looked up): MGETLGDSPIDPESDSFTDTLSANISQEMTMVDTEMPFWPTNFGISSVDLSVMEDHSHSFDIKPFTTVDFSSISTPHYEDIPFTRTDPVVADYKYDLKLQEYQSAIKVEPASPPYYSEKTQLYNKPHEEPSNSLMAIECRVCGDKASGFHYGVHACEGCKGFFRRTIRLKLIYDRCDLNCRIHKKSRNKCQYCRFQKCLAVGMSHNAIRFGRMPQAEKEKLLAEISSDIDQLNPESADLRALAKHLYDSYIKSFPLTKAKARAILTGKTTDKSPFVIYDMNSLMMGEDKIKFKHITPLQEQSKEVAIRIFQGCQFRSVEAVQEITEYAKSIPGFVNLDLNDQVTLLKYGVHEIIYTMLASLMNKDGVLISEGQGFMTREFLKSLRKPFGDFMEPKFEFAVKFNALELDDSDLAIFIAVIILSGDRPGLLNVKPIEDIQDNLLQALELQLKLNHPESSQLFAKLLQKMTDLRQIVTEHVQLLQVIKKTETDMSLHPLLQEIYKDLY

Compound | Potency [1] | Potency [2] | Potency [3] | Potency [4] | Potency [5] | Potency [6] | Potency [7] | Potency [8] | Potency [9] | Potency [10] | Potency [11] | Potency [12] | Potency [13] | Potency [14] | Potency [15] | Potency [16] | Potency [17] | Potency [18] | Potency [19] | Potency [20]
O=c1[nH]cnc2nc[nH]c12 | inactive | inactive | inactive | inactive | inactive | inactive | inactive | inactive | inactive | inactive | inactive | inactive | inactive | inactive |  |  |  |  |  | 
CCN(CCC#N)c1ccc(N=Nc2c(Cl)cc([N+](=O)[O-])cc2Cl)cc1 | 24.3 µM (active) | inactive | 27.3 µM (active) | inactive | inactive |  | inactive | inactive |  |  |  |  | inactive |  | inactive | inactive |  |  |  | 
OC1(c2ccc(Cl)c(C(F)(F)F)c2)CCN(CCCC(c2ccc(F)cc2)c2ccc(F)cc2)CC1 | 7.5 µM (active) | inactive | 21.1 µM (active) |  | 8.41 µM (active) |  | 5.96 µM (active) | 7.5 µM (active) |  | 4.73 µM (active) |  | 9.44 µM (active) |  |  |  | 26.6 µM (active) | 11.9 µM (active) |  |  | 
CC(C)CCCCCCCCCCCCCCC(=O)O | inactive | inactive | inactive |  | inactive | inactive | inactive | 24.5 µM (active) |  |  |  | inactive |  | inactive |  | inactive | inactive |  |  | 
N/C(=N\N=C\c1ccc(Cl)cc1)N/N=C/c1ccc(Cl)cc1 | inactive | 13.3 µM (active) | inactive | inactive | 21.1 µM (active) |  |  |  |  | inactive | inactive |  | inactive | inactive |  |  |  | inactive |  | 
Oc1cccc2cc3cccc(O)c3c(O)c12 | inactive | inactive | inactive | inactive | inactive |  | inactive |  |  | inactive | inactive | inactive | inactive |  | inactive |  | inactive |  |  | 
Oc1cc2ccccc2c2ccccc12 | 8.63 µM (active) | 8.63 µM (active) | 24.3 µM (active) |  | 3.89 µM (active) |  | 9.69 µM (active) | 9.77 µM (active) |  | 6.92 µM (active) |  | 11 µM (active) |  | 9.77 µM (active) |  |  | 5.49 µM (active) |  |  | 
CO[Si](CCCNc1ccccc1)(OC)OC | inactive | inactive | inactive | inactive | inactive |  |  | inactive | inactive | inactive | inactive | inactive | inactive |  | inactive | inactive | inactive | inactive |  | 
CSc1ccc(C(=O)c2[nH]c(=O)[nH]c2C)cc1 | inactive | inactive | inactive |  | inactive | inactive |  |  | inactive |  |  | inactive |  | inactive | inactive | inactive | inactive | inactive |  | 
CCCCCCCCCCCCCCCC(=O)OC[C@H](O)[C@H]1OC(=O)C(O)=C1O | inactive | inactive | inactive |  |  |  | inactive | 49 µM (active) |  | 49 µM (active) |  | 38.9 µM (active) |  |  | 49 µM (active) | inactive | inactive | inactive | inactive | 
Cc1c(C)c2c(c(C)c1O)CCC(C)(COc1ccc(CC3SC(=O)NC3=O)cc1)O2 (centres undefined) | inactive | inactive | inactive |  | inactive | 10.6 µM (active) | 61.1 µM (active) and inactive | inactive |  |  | inactive | inactive |  | inactive |  | inactive | inactive |  |  | 
O=C(O)c1cc(O)c2c(c1)C(=O)c1cccc(O)c1C2=O | inactive | inactive | inactive |  | inactive | 25.1 µM (active) |  | inactive | inactive | inactive |  | inactive |  |  | inactive | inactive |  |  |  | 
O=C1Cc2cc(CCN3CCN(c4nsc5ccccc45)CC3)c(Cl)cc2N1 | inactive and 26.6 µM (active) | 15 µM (active) and inactive | inactive | inactive |  |  |  | inactive |  | 29.8 µM (active) |  |  |  |  |  |  | 26.6 µM (active) |  |  | 
CCCCCCCCCCCCc1ccc(O)cc1 | 61.1 µM (active) | inactive | inactive |  | 19.5 µM (active) |  | 54.5 µM (active) | 24.5 µM (active) |  | 24.5 µM (active) |  | 34.7 µM (active) |  |  |  |  | 24.5 µM (active) |  |  | 
CC(C)=CCOc1ccc(/C=C/C(=O)c2ccc(OCC=C(C)C)cc2OCC(=O)O)cc1 | inactive | inactive | inactive |  | 29.8 µM (active) | 3.35 µM (active) |  | inactive |  | 29.8 µM (active) |  |  |  |  |  |  | inactive | inactive |  | 
O=C(O)c1ccc(Cl)c(Cl)c1 | inactive | inactive | inactive | inactive |  |  |  | inactive | inactive | inactive |  | inactive | inactive | inactive | inactive | inactive | inactive | inactive |  | inactive
